Reference: PubChem BioAssay (Tox21)
Values joined by “and” are separate entries in the source; they are usually repeats but may differ in a detail not shown here. Identical values can stand only once. Inconclusive results are not listed. More than one record can exist for a structure, and the calls need not agree. Active and inactive are the calls of the source. Unless noted, the call rests on the fitted dose curve; in most records, active means well fitted curve in the direction sought with a large enough effect in the repeat runs; inconclusive means weak or mixed curves; inactive means no such curve, though single readings can be large; an effect the other way counts as inactive or inconclusive.

How the values were obtained:
[1] = qHTS assay to identify small molecule agonists of the endoplasmic reticulum stress response signaling pathway (AID 1159516; active means well fitted activation curve with a large enough effect in the signal ratio in the repeat runs, not every such curve was filed as active; the % refers to the signal ratio)
Method in brief: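 Reporter HeLa cells (ESRE-beta-lactamase) underwent 5 hr compound incubation at 37 C and 5% CO2 in quantitative HTS format. Detection followed 2 hr of FRET substrate loading at room temperature.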

[2] = qHTS assay to identify small molecule agonists of the endoplasmic reticulum stress response signaling pathway - cell viability counter screen (AID 1159517; calls by dose curve; further: nearly all actives have a fitted effect of over 50% in size; further: potency means the concentration at half of the fitted maximal effect)
Method in brief: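 HeLa cells carrying an ESRE-driven beta-lactamase reporter receive compound for 5 hr at 37 C. Cell viability is then gauged with CellTiter-Glo by luminescence, 30 min at room temperature.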

[3] = target: Nuclear receptor ROR-gamma (Homo sapiens) (UniProt P51449); experiment: qHTS assay to identify small molecule antagonists of the retinoid-related orphan receptor gamma (ROR-gamma) signaling pathway (AID 1159521; further: nearly all actives have a fitted effect of over 50% in size; further: potency means the concentration at half of the fitted maximal effect)
Method in brief: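 Cells were plated, rested 4 h at 37 C, exposed to compounds for 2 h, then given 1 uM final doxycycline hyclate to induce RORγ expression. After 16 h, ONE-Glo luminescence from the ROR response element reporter was measured.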

[4] = qHTS assay to identify small molecule antagonists of the retinoid acid receptor (RAR) signaling pathway - cell viability counter screen (AID 1159551); further: nearly all actives have a fitted effect of over 35% in size; further: potency means the concentration at half of the fitted maximal effect
Method in brief: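 Seed C3RL4 cells; next day add compound, then retinol to 1 uM final; incubate 6 h at 37 C; add CellTiter-Glo; read luminescence after 30 min at RT.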

[5] = target: Luciferin 4-monooxygenase (Photinus pyralis) (UniProt P08659); experiment: qHTS assay to identify small molecule inhibitors of firefly luciferase (AID 1224835); further: nearly all actives have a fitted effect of over 25% in size; further: potency means the concentration at half of the fitted maximal effect
Method in brief: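 Inhibition of purified Photinus luciferase is measured by luminescence. Substrate levels (D-luciferin, ATP) sit at their KM values. Each compound is tested in a concentration series.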

[6] = qHTS assay to identify small molecule agonists of the NFkB signaling pathway - cell viability counter screen (AID 1159515; calls by dose curve; further: nearly all actives have a fitted effect of over 55% in size; further: potency means the concentration at half of the fitted maximal effect)
Method in brief: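 5 hr compound treatment of NFkB-bla ME-180 cells (2,000/well, seeded overnight beforehand), followed by reporter substrate for 1.5 hr. CellTiter-Glo added afterward; luminescence after 30 min RT.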

[7] = qHTS assay to identify small molecule agonists of the AP-1 signaling pathway - cell viability counter screen (AID 1159525; calls by dose curve; further: nearly all actives have a fitted effect of over 55% in size; further: potency means the concentration at half of the fitted maximal effect)
Method in brief: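 Luminescent ATP readout (Cell Titer Glo, 30 min RT), normalised to DMSO and tetra n-octyl ammonium bromide controls. Cells were ME-180 AP-1-bla in 0.5% dialyzed FBS Opti-MEM, with a 5 h, 37 °C compound exposure.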

[8] = qHTS assay to identify small molecule antagonists of the estrogen related receptor (ERR) signaling pathway from Tox21 library - cell viability counter screen (AID 1224834); further: nearly all actives have a fitted effect of over 30% in size; further: potency means the concentration at half of the fitted maximal effect
Method in brief: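 CellTiter-Fluor fluorescence measured; ERR cells; 17.5 h compound incubation at 37 C; 30 min reagent step.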

[9] = qHTS assay to identify small molecule antagonists of the retinoid-related orphan receptor gamma (ROR-gamma) signaling pathway - cell viability counter screen (AID 1159520); further: nearly all actives have a fitted effect of over 50% in size; further: potency means the concentration at half of the fitted maximal effect
Method in brief: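 Cytotoxicity was read from cellular ATP (CellTiter-Glo luminescence) after 16 hr at 37 C with 1 uM doxycycline induction. The inducer was added 2 hr after compound transfer to Tet-on ROR gamma CHO cells.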

[10] = qHTS assay to identify small molecule agonists of the AP-1 signaling pathway (AID 1159526; calls by dose curve)
[11] = qHTS assay to identify small molecule agonists of the RXR signaling pathway - cell viability counter screen (AID 1159529); further: nearly all actives have a fitted effect of over 50% in size; further: potency means the concentration at half of the fitted maximal effect
Method in brief: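 Steps: seed RXR-alpha-UAS-bla HEK 293T cells in assay medium containing 2% charcoal-stripped FBS; incubate 5 hr; add compounds in DMSO; incubate 16 hr at 37 C; after the bla read, add CellTiter-Glo and read luminescence at 30 min.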

[12] = qHTS assay to identify small molecule antagonists of the retinoic acid receptor (RAR) signaling pathway (AID 1159552; further: nearly all actives have a fitted effect of over 50% in size; further: potency means the concentration at half of the fitted maximal effect)
Method in brief: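 Retinol at 1 uM final stimulated RARE-luciferase expression in C3RL4 cells exposed to test compounds for 6 hr at 37 C. Reduced luminescence, read 30 min after detection reagent, indicated pathway antagonism.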

[13] = qHTS assay to identify small molecule agonists of the retinoic acid receptor (RAR) signaling pathway (AID 1159553)
Method in brief: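 Activation of retinol signaling was monitored via a RARE luciferase reporter in C3RL4 cells. After 6 hr compound treatment at 37 C, detection reagent was added for 30 min at room temperature before luminescence reading.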

[14] = target: Retinoic acid receptor RXR-alpha (Homo sapiens) (UniProt P19793); experiment: qHTS assay to identify small molecule agonists of the RXR signaling pathway (AID 1159527; calls by dose curve; further: nearly all actives have a fitted effect of over 35% in size)
Method in brief: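 Cells plated at 2,000/well, rested 5 hr at 37 C, pin-dosed with DMSO compound solutions, incubated 16 hr, then loaded with B/G FRET substrate for 2 hr at RT before dual-emission fluorescence reading.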

[15] = qHTS assay to identify small molecule antagonists of the estrogen related receptor (ERR) signaling pathway (AID 1224819)
Method in brief: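 qHTS in ERR cells, 2,000/well, 1536 format. Cpd (DMSO) added after 6 h settle, 18 h 37 C. One-Glo luminescence, 30 min RT.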

[16] = qHTS assay to identify small molecule agonists of the estrogen related receptor (ERR) signaling pathway (AID 1224820)
Method in brief: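 Cells: ERR line from NTP, 2,000/well. Pre-incubation 6 h, 37 C/5% CO2. Compound (DMSO) pin transfer, 18 h 37 C. One-Glo, 30 min RT, luminescence.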

[17] = test system: estrogen-related receptor alpha (ERRalpha) with PGC-1alpha coactivator, human; experiment: qHTS assay to identify small molecule antagonists of the estrogen related receptor signaling pathway with the pleiotropic PPARgamma coactivator (PGC) (AID 1224821; calls by dose curve)
Method in brief: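 Luminescent read-out (One-Glo, 30 min at room temperature) following 18 h treatment of PGC/ERR cells at 37 C with compounds delivered in DMSO. Cells had settled 6 h at 37 C/5% CO2 before dosing.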

[18] = qHTS assay to identify small molecule agonists of the estrogen related receptor signaling pathway with the pleiotropic PPARgamma coactivator (PGC) (AID 1224823)
Method in brief: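 Steps: plate PGC/ERR cells at 2,000 cells/well; incubate 6 h, 37 C/5% CO2; pin-transfer compounds (DMSO); incubate 18 h, 37 C; add One-Glo; 30 min RT; read luminescence.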

Measured: Potency

Chain of Luciferin 4-monooxygenase (Photinus pyralis) (P08659 whole entry, looked up): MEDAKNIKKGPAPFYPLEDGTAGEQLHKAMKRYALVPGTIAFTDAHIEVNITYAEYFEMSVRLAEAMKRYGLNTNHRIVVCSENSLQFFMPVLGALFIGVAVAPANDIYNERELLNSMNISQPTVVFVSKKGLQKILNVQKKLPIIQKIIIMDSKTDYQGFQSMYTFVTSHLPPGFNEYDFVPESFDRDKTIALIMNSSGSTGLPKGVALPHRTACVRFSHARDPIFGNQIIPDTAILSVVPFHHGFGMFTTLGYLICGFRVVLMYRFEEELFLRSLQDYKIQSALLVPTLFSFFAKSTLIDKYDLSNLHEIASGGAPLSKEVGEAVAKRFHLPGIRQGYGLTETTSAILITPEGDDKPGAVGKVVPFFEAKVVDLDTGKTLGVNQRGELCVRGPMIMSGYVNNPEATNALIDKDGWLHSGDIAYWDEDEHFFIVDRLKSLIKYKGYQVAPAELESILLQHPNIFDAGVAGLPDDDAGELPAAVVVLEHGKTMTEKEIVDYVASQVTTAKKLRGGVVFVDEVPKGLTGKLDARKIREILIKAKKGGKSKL
Chain of Retinoic acid receptor RXR-alpha (Homo sapiens) (P19793 whole entry, looked up): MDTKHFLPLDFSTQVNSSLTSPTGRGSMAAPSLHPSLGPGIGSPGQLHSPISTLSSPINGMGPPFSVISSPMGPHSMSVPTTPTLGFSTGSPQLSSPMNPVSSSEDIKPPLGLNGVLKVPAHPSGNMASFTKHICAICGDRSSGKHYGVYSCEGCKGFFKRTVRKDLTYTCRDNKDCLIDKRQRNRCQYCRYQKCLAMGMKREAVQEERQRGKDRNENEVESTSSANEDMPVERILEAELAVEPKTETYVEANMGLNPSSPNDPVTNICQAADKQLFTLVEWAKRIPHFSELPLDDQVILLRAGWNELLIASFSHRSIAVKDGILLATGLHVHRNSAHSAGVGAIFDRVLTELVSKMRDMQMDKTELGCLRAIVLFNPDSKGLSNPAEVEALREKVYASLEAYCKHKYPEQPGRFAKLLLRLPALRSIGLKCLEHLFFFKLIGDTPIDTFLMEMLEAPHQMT

CC(C)N1C(=O)N(c2ccccc2)CSC1=NC(C)(C)C
inactive: [1] | [2] | [4] | [5]
active: [3] 43.3 µM

CC(C)(O)c1cnn2c(-c3ccc(F)c(-c4c(F)cccc4C#N)c3)cnc2n1
inactive: [6] | [7] | [4] | [5]
active: [3] 61.1 µM

CC(C)OC(=S)S
active: [3] 15.4 µM
inactive: [6] | [8] | [5]

CCCCCCCCCBr
inactive: [2] | [9] | [3] | [7] | [10] | [11] | [4] | [12] | [13] | [8]

CN(C)C(=S)[S-].CN(C)C(=S)[S-].[Cu+2]
active: [6] 4.74 µM | [7] 6.7 µM | [11] 0.844 µM | [4] 16.7 µM | [8] 1.18 µM

CC(C)CCCCCCCOP(=O)(Oc1ccccc1)Oc1ccccc1
inactive: [1] | [2] | [9] | [4] | [8] | [5]

Oc1ccc2ccc3cccc4ccc1c2c34
inactive: [6] | [3] | [4] | [12] | [8]
active: [11] 49 µM | [5] 79.6 µM

Clc1ccc(CCC(Cn2ccnc2)Sc2c(Cl)cccc2Cl)cc1 (stereo not given)
active: [6] 23.9 µM | [7] 26.8 µM | [11] 23.9 µM | [8] 29.8 µM
inactive: [4] | [12] | [13] | [5]

CC(=O)O[C@H]1CC[C@@]2(C)C(=CC[C@@H]3[C@@H]2CC[C@]2(C)C(=O)CC[C@@H]32)C1
inactive: [1] | [9] | [12] | [5]
active: [3] 48.6 µM

CCCCCCCCCC[N+](C)(C)CCCCCCCCCC
inactive: [5]
active: [6] 54.9 µM | [3] 21.7 µM | [7] 34.7 µM | [11] 15.5 µM | [4] 61.1 µM | [12] 12.2 µM | [8] 43.3 µM

CCCCCCCCCCCCBr
inactive: [2] | [9] | [3] | [7] | [10] | [4] | [12] | [13] | [8]

CC(C)(C)OO
not listed: [1] | [6] | [13] | [15] | [16] | [17] | [18]
inactive: all other assays above

O=c1[nH]c2ccccc2n1C1CCN(CCCC(c2ccc(F)cc2)c2ccc(F)cc2)CC1
inactive: [1] | [13] | [16] | [18] | [5]
active: [2] 49 µM and 23.9 µM | [9] 24.3 µM and 29.8 µM | [3] 19.3 µM and 23.7 µM | [7] 19.5 µM | [11] 21.9 µM and 23.9 µM | [12] 61.1 µM | [15] 11.9 µM | [17] 16.2 µM | [8] 30.6 µM and 26.6 µM

COc1ccc(/C(=C/C(=O)N2CCOCC2)c2ccc(Cl)cc2)cc1OC
inactive: [1] | [2] | [9] | [3] | [7] | [10] | [4] | [12] | [13] | [5]

CC(c1ccc(O)cc1)c1ccc(O)cc1
inactive: [2] | [9] | [7] | [10] | [14] | [11] | [4] | [12] | [8]
active: [5] 74.7 µM and 44.8 µM
inactive and 61.1 µM (active): [3]

CC(=O)[O-].[Tl+]
inactive: [1] | [9] | [7] | [10] | [4]
active: [8] 61.5 µM

CC(Cc1ccc(C(C)(C)C)cc1)CN1C[C@@H](C)O[C@@H](C)C1 (stereo not given in full)
inactive: [2] | [9] | [3] | [7] | [10] | [14] | [11] | [4] | [8] | [5]

Oc1cc(Cl)c(Cl)c(Cl)c1
inactive: [6] | [4] | [5]
active: [3] 29.1 µM

N#C/C=C/C#N
inactive: [2] | [9] | [3] | [7] | [10] | [14] | [11] | [4] | [12] | [13]

CCN
not listed: [6] | [13] | [15] | [16] | [17] | [18]
inactive: all other assays above

Cc1cc(C)cc(OP(=O)(Oc2cc(C)cc(C)c2)Oc2cc(C)cc(C)c2)c1
inactive: [2] | [9] | [3] | [7] | [10] | [11] | [4] | [13] | [8] | [5]
